The full list was thinned out, with hits kept by preference.
EZH2 inh – EZH2 (human) methyltransferase inhibition. Q15910. PRC2 H3K27 methylation, DELFIA TRF, 1 h. inhibition, % at 12.5 µM. 57,000 tested, 0.35% active;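 active = mean inhibition of replicates at least 50% and every single replicate also reaching 50%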;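 also: dimethyl H3K27 on biotinylated H3 21-44 peptide detected by antibody; plate controls were median neutral control wells for no effect and median positive control wells for full effect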
Target sequence (Q15910 whole entry, looked up): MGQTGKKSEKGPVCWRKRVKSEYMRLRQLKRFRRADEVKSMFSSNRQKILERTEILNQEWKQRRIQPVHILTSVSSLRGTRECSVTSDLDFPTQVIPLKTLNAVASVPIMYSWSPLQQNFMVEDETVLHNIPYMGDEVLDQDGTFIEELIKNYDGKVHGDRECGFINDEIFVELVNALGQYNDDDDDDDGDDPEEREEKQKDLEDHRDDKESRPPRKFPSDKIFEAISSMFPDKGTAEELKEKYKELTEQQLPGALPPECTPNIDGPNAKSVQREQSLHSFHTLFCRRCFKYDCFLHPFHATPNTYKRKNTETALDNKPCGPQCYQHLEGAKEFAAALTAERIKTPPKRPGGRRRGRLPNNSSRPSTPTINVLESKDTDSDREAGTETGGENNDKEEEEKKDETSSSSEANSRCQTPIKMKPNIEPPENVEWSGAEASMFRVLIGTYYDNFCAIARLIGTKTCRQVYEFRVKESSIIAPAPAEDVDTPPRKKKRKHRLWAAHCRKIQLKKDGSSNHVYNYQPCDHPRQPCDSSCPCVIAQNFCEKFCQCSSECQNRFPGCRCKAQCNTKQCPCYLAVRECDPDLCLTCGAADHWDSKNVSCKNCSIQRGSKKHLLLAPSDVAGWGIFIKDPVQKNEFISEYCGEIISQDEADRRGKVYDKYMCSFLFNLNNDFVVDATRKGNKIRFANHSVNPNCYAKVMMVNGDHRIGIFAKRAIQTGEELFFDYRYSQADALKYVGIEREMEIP
* hit, by the source's call.

What do the screens show for `COc1cccc(C(=O)OCc2nc3ccccc3s2)c1`?
EZH2 inh: 52.8*

What do the screens show for `C[C@@H]1CN([C@@H](C)CO)S(=O)(=O)c2ccc(C3=CCCCC3)cc2O[C@H]1CN(C)S(=O)(=O)c1ccc(F)cc1`?
EZH2 inh: 17.6

Results for C[C@H](CO)N1C[C@H](C)[C@@H](CN(C)S(=O)(=O)CC(F)(F)F)OCc2ccccc2-c2ccccc2C1=O ?
EZH2 inh: -0.6

How did COc1ccc(CNC(=O)C[C@@H]2C=C[C@@H](NS(=O)(=O)c3cccc(OC)c3)[C@H](CO)O2)cc1 do in these assays?
EZH2 inh: -3.2

Results for COC(=O)C1=CO[C@@H](O[C@@H]2O[C@H](CO)[C@@H](O)[C@H](O)[C@H]2O)C2C1CCC2(C)O (stereo partly specified) ?
EZH2 inh: 17.7

Results for CCOc1ccccc1C(=O)Nc1ccc(S(=O)(=O)Nc2nc(C)cc(C)n2)cc1 ?
EZH2 inh: -4.3

How did CCOC(=O)c1c(NC(=O)C2CC(Cl)=CCC2C(=O)O)sc2c1CC(C)CC2 (stereo unspecified) do in these assays?
EZH2 inh: 25.1

What do the screens show for `CC1OC(OCC2OC(Oc3cc(O)c4c(=O)c(-c5ccc(O)cc5)coc4c3)C(O)C(O)C2O)C(O)C(O)C1OC1OC(CO)C(O)C(O)C1O` (stereo unspecified)?
EZH2 inh: 63.5*

What do the screens show for `C[C@@H]1CN([C@@H](C)CO)C(=O)c2cc(C#CC3CC3)cnc2O[C@H]1CN(C)C(=O)CC1CC1`?
EZH2 inh: 2.8

What do the screens show for `CCS(=O)(=O)NCC[C@H]1CC[C@H](NC(=O)Cc2ccccn2)[C@H](CO)O1`?
EZH2 inh: -2.8

What do the screens show for `O=C(CCCCCC(=O)N/N=C/c1ccc(O)cc1O)NO`?
EZH2 inh: 5.3

How did Cc1ccc(S(=O)(=O)NCC[C@H]2CC[C@@H](NC(=O)c3cccnc3)[C@@H](CO)O2)cc1 do in these assays?
EZH2 inh: 2.3

What do the screens show for `CCOC(=O)c1c(-c2ccc(C)cc2)csc1NC(=O)c1cccc(OC(C)=O)c1`?
EZH2 inh: 1.1

Results for C=C1CC(O)C2C(=C)C(=O)OC2C2C(=C)C(OC3OC(CO)C(O)C(OC(=O)/C=C/c4ccc(O)c(O)c4)C3O)CC12 (stereo unspecified) ?
EZH2 inh: 76.3*

What do the screens show for `Cc1ccc(S(=O)(=O)NC(=O)COc2cccc3ccccc23)c(C)c1`?
EZH2 inh: 25.1

How did CCCCCCCCCCC(C)(C)C(=O)Nc1c(OC)cc(OC)cc1OC do in these assays?
EZH2 inh: 84.8*

Results for CCOc1cc(/C=C2\SC(=S)NC2=O)cc(Cl)c1OC(=O)c1ccc(OC)cc1 ?
EZH2 inh: 66.9*

Results for O=C(NO)c1cccc(C(=O)N/N=C/c2ccc(O)cc2O)c1 ?
EZH2 inh: -3.1

Results for CO[C@@H]1CN(C)C(=O)c2cc(NC(=O)c3cc(C)on3)ccc2OC[C@@H](C)N(CC2CC2)C[C@H]1C ?
EZH2 inh: -0.3

How did c1ccc(-n2nnnc2CSc2ncn[nH]2)cc1 do in these assays?
EZH2 inh: -3.0

Results for O=C(NO)c1cccc(C(=O)N/N=C/c2cc(Br)ccc2O)c1 ?
EZH2 inh: 8.4

What do the screens show for `CO[C@H]1CN(C)C(=O)c2ccc(NC(=O)NC(C)C)cc2OC[C@@H](C)N(C(=O)CN(C)C)C[C@@H]1C`?
EZH2 inh: 2.1

What do the screens show for `COc1ccc(-n2c(C)nnc2SCC(=O)Nc2ccc(F)c(Cl)c2)cc1`?
EZH2 inh: 13.8

Results for COC(=O)CCCCCCC(=O)N/N=C/c1cccc(Oc2ccccc2)c1 ?
EZH2 inh: 55.6*

How did CCOC(=O)c1c(-c2ccc(Cl)cc2)csc1NC(=O)C1CCCCC1C(=O)O (stereo unspecified) do in these assays?
EZH2 inh: 57.7*

What do the screens show for `COC(=O)c1sc2nc(-c3ccccc3)nc(Nc3nc(C)cc(C)n3)c2c1C`?
EZH2 inh: 3.0

Results for COC(=O)CCCCCCC(=O)N/N=C/c1ccccc1 ?
EZH2 inh: 22.0

How did COC(=O)CCCCCCC(=O)N/N=C/c1ccc(OCCO)cc1 do in these assays?
EZH2 inh: 17.6

Results for Cc1ccccc1-c1nc(S(=O)(=O)c2ccc(Cl)cc2)c(NCC2CCCO2)o1 (stereo unspecified) ?
EZH2 inh: 27.8

What do the screens show for `COc1cc(C2OCC3(OC4OC(CO)C(O)C(O)C4O)C(c4ccc(O)c(OC)c4)OCC23)ccc1O` (stereo unspecified)?
EZH2 inh: -20.9

What do the screens show for `CC(C)=CCN(CC#Cc1ccccc1)[C@H](CO)c1ccccc1`?
EZH2 inh: 66.3*

Results for CCCCN(CCCC)c1ccc(/C=N/NC(=O)CCCCCCC(=O)OC)cc1 ?
EZH2 inh: 79.5*

How did O=C(NCC[C@@H]1CC[C@@H](NS(=O)(=O)c2cccc(F)c2)[C@@H](CO)O1)C1CCCC1 do in these assays?
EZH2 inh: -11.9

Results for O=C(CSc1n[nH]c(-c2ccc(Cl)cc2Cl)n1)Nc1cccc(Cl)c1Cl ?
EZH2 inh: 31.5

How did C[C@@H]1CN([C@@H](C)CO)C(=O)c2cc(NS(=O)(=O)c3ccc(Cl)cc3)ccc2O[C@H]1CN(C)Cc1ccc2c(c1)OCO2 do in these assays?
EZH2 inh: 8.9

Results for CCC(=O)Nc1ccc2c(c1)C(=O)N(C)C[C@H](OC)[C@H](C)CN(Cc1cncnc1)[C@H](C)CO2 ?
EZH2 inh: 9.9

Results for COc1ccccc1NC(=O)CSC1=NC(c2ccccc2)CC(=O)N1 (stereo unspecified) ?
EZH2 inh: 7.5

How did CO[C@@H]1CN(C)C(=O)c2ccc(NC(=O)Nc3cccc(F)c3)cc2OC[C@@H](C)N(C(=O)C2CC2)C[C@H]1C do in these assays?
EZH2 inh: -13.6

Results for Cc1ccc(-c2ccc3c(c2)O[C@H](CN(C)Cc2ccc(C(=O)O)cc2)[C@@H](C)CN([C@H](C)CO)S3(=O)=O)cc1 ?
EZH2 inh: 50.4*

Results for O=C(Cc1ccccn1)N[C@H]1CC[C@@H](CCNC(=O)c2cc(Cl)cc(Cl)c2)O[C@H]1CO ?
EZH2 inh: -8.4

What do the screens show for `COC(=O)CCCCCCC(=O)N/N=C/c1cccc(OCCO)c1`?
EZH2 inh: 5.9

What do the screens show for `COC(=O)CCCCCCC(=O)N/N=C/c1ccc(-c2cccc(Cl)c2)o1`?
EZH2 inh: 54.4*

Results for C[C@H](NC(=O)C[C@H]1C[C@@H]2c3cc(NC(=O)C4CCC4)ccc3O[C@@H]2[C@H](CO)O1)c1ccccc1 ?
EZH2 inh: -1.8

Results for O=C(N/N=C/c1ccc(-c2cccc(Cl)c2)o1)c1ccccn1 ?
EZH2 inh: 5.9

Results for O=C(NO)c1cccc(C(=O)N/N=C/c2ccc(O)c(O)c2O)c1 ?
EZH2 inh: 95.0*

How did CC(C(=O)Nc1cccc(C(F)(F)F)c1)N(c1ccc(Cl)cc1)S(C)(=O)=O (stereo unspecified) do in these assays?
EZH2 inh: -5.3

How did CCOC(=O)c1c(NC(=O)COc2cc(C)ccc2C)sc2c1CCC2 do in these assays?
EZH2 inh: -24.4

High-throughput results (PubChem BioAssay)
